Screening results deposited in PubChem BioAssay by Broad Institute.
Compounds with a hit are over-represented: about 2.4% of the library has one in this group of screens.
Wnt bcat act: Wnt/beta-catenin pathway activators, primary screen, cell-based, plate reader, single point. Wnt/beta-catenin reporter cell assay, activator. activation, % at 9.35 µM. hit rate 1.2% among 300,000; in the data active = activation above about 30%, passing the limit was not always enough; inconclusive = no clear call, values can overlap the other calls;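 also: 0% = neutral control wells and 100% = positive control wells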
miR122 inh: miR-122 Renilla sensor signal increase in Huh7, primary screen, miR-122 inhibitor project, cell-based, single point, plate reader; Huh7 miR-122 Renilla luciferase sensor, 48 h; neutral wells = 0, positive control = 100; activation (reporter increase), % at 12.5 µM; hit rate 0.3% among 340,000; AID 602342, 2012;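 active = mean replicate activation score at least 90 and every replicate individually at or above 90; inconclusive = only one of the two criteria met; inactive = neither criterion met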;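 also: higher luciferase means less miR-122 activity so hits act as miR-122 inhibitors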
Dyrk1A ADPGlo: rat Dyrk1A kinase inhibitors, primary screen, biochemical, single point, plate reader. AID 504441, 2011. Dual specificity tyrosine-phosphorylation-regulated kinase 1A (Rattus norvegicus), Q63470. inhibition, % at 12.5 µM. hit rate 0.43% among 310,000. ADP-Glo luminescence, NFATc1 peptide;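 also: plate controls were vehicle with enzyme for no effect and no enzyme for full effect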
GSIS activator: GLuc luminescence reporter in INS-1E cells, primary screen for activators of glucose-dependent secretion of insulin | INS-1E GLuc reporter insulin secretion, 2-3 h | hit rate 0.61% among 370,000 | AID 743287, 2014 | activation, % at 16.6 µM;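 active = lowest replicate activation of at least 40%, so every replicate reaches that level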;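 also: 0% = median of neutral control wells and 100% = median of IBMX positive control wells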
MITF TRPM1 HTS: activators of MITF-driven TRPM1 promoter reporter, primary screen, cell-based, SK-MEL-5, luciferase, single point | hit rate 0.75% among 300,000 | AID 588334, 2011 | activation, % at 12.5 µM | SK-MEL-5 TRPM1-promoter luciferase, 24 h; % of positive control, neutral wells = 0;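 active = mean activation of at least 80% with every replicate also reaching 80%; inconclusive = mean reaches 80% but some replicate falls short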;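 also: 0% = neutral control wells and 100% = parthenolide positive control wells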
NSD2 inh: NSD2 histone methyltransferase inhibitors, primary screen, biochemical, AlphaScreen, single concentration, set 2; NSD2 peptide methylation, 120 min; inhibition, % at 12.5 µM; hit rate 0.54% among 310,000
Target sequence (O96028 whole entry, looked up): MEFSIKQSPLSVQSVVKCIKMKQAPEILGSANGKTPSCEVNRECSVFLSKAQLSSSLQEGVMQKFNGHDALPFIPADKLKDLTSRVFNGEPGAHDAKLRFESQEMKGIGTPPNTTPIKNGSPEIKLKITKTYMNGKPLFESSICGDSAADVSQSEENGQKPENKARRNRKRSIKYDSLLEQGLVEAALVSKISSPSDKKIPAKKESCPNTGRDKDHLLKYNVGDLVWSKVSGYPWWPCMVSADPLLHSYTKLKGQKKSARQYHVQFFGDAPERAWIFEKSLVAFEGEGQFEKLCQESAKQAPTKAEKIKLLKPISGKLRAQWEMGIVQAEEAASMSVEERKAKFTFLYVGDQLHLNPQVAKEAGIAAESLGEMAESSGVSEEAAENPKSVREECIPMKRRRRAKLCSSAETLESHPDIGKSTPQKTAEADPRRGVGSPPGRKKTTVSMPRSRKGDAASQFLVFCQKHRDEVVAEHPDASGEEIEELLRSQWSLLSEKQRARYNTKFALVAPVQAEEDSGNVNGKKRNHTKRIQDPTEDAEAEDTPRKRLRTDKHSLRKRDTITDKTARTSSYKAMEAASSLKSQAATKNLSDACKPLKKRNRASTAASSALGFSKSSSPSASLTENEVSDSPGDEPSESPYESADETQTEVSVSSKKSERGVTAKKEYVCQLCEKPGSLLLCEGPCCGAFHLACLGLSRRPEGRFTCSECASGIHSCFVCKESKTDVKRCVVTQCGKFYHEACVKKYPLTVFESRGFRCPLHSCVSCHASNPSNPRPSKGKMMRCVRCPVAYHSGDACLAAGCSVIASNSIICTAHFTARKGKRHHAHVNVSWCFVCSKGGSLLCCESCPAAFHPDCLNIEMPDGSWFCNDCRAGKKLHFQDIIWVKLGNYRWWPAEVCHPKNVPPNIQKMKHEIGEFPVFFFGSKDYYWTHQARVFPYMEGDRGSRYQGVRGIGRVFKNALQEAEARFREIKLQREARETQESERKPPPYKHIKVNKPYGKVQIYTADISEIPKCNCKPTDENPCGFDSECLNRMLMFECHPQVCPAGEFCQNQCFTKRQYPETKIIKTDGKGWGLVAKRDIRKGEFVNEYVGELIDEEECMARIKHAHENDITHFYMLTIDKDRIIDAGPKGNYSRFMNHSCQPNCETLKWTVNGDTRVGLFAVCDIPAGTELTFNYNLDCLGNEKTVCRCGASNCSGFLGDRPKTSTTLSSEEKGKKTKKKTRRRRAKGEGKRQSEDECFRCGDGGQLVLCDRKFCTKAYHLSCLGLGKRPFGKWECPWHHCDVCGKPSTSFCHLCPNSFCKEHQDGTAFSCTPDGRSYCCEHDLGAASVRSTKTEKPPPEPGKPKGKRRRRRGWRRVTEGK
Numbers without * were called inactive; ? = inconclusive; . = not tested or not shown; [ ] = dose if it differs, or a comment. Rule as the data show it, unless noted: active = inhibition above about 50%; inactive = the rest.

SMILES	Wnt bcat act	miR122 inh	Dyrk1A ADPGlo	GSIS activator	MITF TRPM1 HTS	NSD2 inh
O=[N+]([O-])c1ccc(CSc2nc3ccccc3[nH]2)cc1	21	-2	-4	-24	?	3
Cc1ccc2c(c1)C(=O)CCN2	-2	-6	-2	23	3	-2
O=C(NCc1ccccc1)C(c1ccccc1F)n1c(=O)c(-c2ccccc2)nc2ccccc21 (centres undefined)	-4	.	.	-1	.	-2
COc1ccccc1/C=C/C(=O)Nc1ccc2c(c1)CCC2	28	.	3	-41	114*	0
O=C(NCc1ccccc1)c1ccc(C(=O)N(C2CCCCC2)C2CCCCC2)cc1	.	3	4	.	-1	4
COc1cccc(NC(=O)c2cccc(Cl)c2)c1	41*	9	14	-8	104*	.
CCOc1ccc(S(=O)(=O)NCCN2CCOCC2)c2ccccc12	-6	108*	2	.	-5	1
C[C@H]1CN([C@@H](C)CO)C(=O)c2cccc(N(C)C)c2O[C@@H]1CN(C)S(=O)(=O)c1ccc(Cl)cc1	.	-7[16.7 µM]	.	3	.	.
COc1ccc2c3c(n(C)c2c1)[C@@H](CO)N(C(=O)Nc1ccc(F)cc1)CC31CN(C)C1	.	.	.	-18	.	.
COc1ccc(S(=O)(=O)Nc2ccc3c(c2)C(=O)N([C@@H](C)CO)C[C@@H](C)[C@H](CN(C)C(=O)Nc2ccccc2)OCCCC[C@@H](C)O3)cc1	.	40[16.7 µM]	.	-12	.	.
Oc1cccc(Oc2ncc(C(F)(F)F)cc2Cl)c1	64*	.	3	2	15	0
Cc1ccc(O)c(C(=O)C=Cc2ccccc2)c1	11	.	-6	-15	-2	-2
CCOc1ccc2cc(C3CC(c4ccco4)=NN3S(C)(=O)=O)c(=O)[nH]c2c1 (centres undefined)	5	126*	4	2	-1	-2
COc1ccc(/C=C/C(=O)C2CC2)cc1COc1c(C)cccc1C	15	14	.	17	-11	-3
Cc1csc(C2=C(O)CN(CCc3ccccc3)C2=N)n1	.	-4	9	3	-15	.
Cc1cccc(C(=O)OCC(=O)N2CCCCCC2)c1C	34*	.	4	-1	79	-4
COc1cc(NC(=O)CN2C(=O)C(=O)N(C3CCCC3)C2=O)cc(OC)c1	1	.	.	-8	-8	29
CCCCOC(=O)c1ccc(-c2ccc(/C=N/NC(=S)NCC)o2)cc1	2	0	12	159*	-4	-4
Cc1cc2[nH]c3c4ccccc4nc(C)c3c2cc1C	-7	-72	.	271*	.	-2
CN(C)C(=O)[C@H]1[C@H](CO)[C@H]2Cn3c(cccc3=O)[C@H]2N1CC1CCCCC1	.	.	.	4	.	.
COc1ccc2c3c(n(C)c2c1)[C@@H](CO)N(CC1CCOCC1)CC31CCN(C(=O)Nc2ccccc2)CC1	.	.	.	-4	.	.
CCCNC(=O)NC[C@@H]1[C@@H](c2ccc(C3=CCCC3)cc2)[C@H](CO)N1C(=O)CC	.	343*[16.7 µM]	.	3	.	.
COc1ccc(C(=O)OCCc2ccc(O)cc2)cc1	17	5	18	.	130*	.
C=CCN(CC=C)Cc1c(C)[nH]c2c(C)c(C)ccc2c1=O	-4	.	2	15	-8	0
Cc1nc(C)c(-c2csc(NCc3ccco3)n2)s1	11	-7	25	-10	68	9
SMILES	Wnt bcat act	miR122 inh	Dyrk1A ADPGlo	GSIS activator	MITF TRPM1 HTS	NSD2 inh
O=C(N/N=C/C(Cl)=C\c1ccccc1)c1ccco1	57*	-4	0	-6	.	1
O=C(Nc1ccc(SC(F)F)cc1)c1cccc2nc3ccccc3nc12	2	-3	4	82*	-47	-2
Oc1ccc(/C=N/Nc2ncc(Cl)cc2Cl)cc1	20	-3	-2	33	88*	2
COC(=O)CCc1sc(Nc2ccccc2)nc1-c1ccc(OC)cc1	42*	.	4	-23	61	0
O=C(O)C(=O)Nc1nc(-c2ccc3c(c2)OCCO3)cs1	6	1	-6	12	0	1
Fc1ccc(/C=N/c2c(-c3ccc(F)cc3)nc3n2CCS3)cc1	.	2	6	62*	17	-2
COC(=O)C[C@@H]1CC[C@H]2[C@H](COc3ccc(NS(=O)(=O)c4ccccc4Cl)cc3C(=O)N2C)O1	.	.	.	-9	.	.
Cc1ccc(-c2cc(N)n3nc(-c4ccc(C)cc4)cc3n2)cc1	-2	1	9	.	12	.
O=C(NC[C@@H]1[C@H](c2ccccc2)[C@@H](CO)N1CC1CCCC1)c1cccnc1	.	0[16.7 µM]	.	0	.	.
CN(Cc1nc(-c2ccccc2)no1)C1CCOCC1	41*	-2	2	.	65	-1
CN1c2ccc(-c3ccc(C#N)cc3)cc2[C@H]2[C@H](CCN2S(=O)(=O)c2ccc(F)cc2)[C@H]1CO	.	-2[16.7 µM]	.	-11	.	.
COc1ccc(C(=O)COC(=O)c2ccc(OC)c(OC)c2)cc1OC	.	3	2	2	-3	-1
O=C1C(Nc2ccccc2)=C(N2CCCCC2)C(=O)c2ccccc21	.	9	18	.	-73	94*
CN(C)c1ccc(-c2c(-c3ccc4c(c3)OCO4)noc2-c2ccsc2)cn1	.	-4	7	.	36	.
O=C(NCCc1c[nH]c2ccccc12)c1cc(Cl)c2c(c1)OCO2	36*	-3	4	0	113*	7
CCN1CCN(c2ccc(NC(=O)c3ccco3)cc2Cl)CC1	15	.	2	16	63	18
Cc1cccc(Nc2ncnc3ccccc23)c1	47*	-2	12	10	1	-1
CCOC(=O)C(=O)Nc1ccc(S(=O)(=O)Nc2ncccn2)cc1	.	4	0	16	3	-3
Clc1ccc(SCc2cn3ccccc3n2)cc1	16	-2	1	-8	?	0
Nc1ccc(S(=O)(=O)Nc2nccc(/C=C/c3cccc([N+](=O)[O-])c3)n2)cc1	-2	-16	.	70*	.	-5
